According to PubChem BioAssay (NCI):
The panel holds about 83,000 compounds, 20% with a hit somewhere; the sample as a whole holds those more often.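 Assay: single dose, 48 h. Readout: percent growth (0 = no net growth; negative = cell death). Active: <10.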 Activity calls are given as the source filed them.

What was measured:
Assay in all cases: NCI-60 one-dose screen, 48 h (100 = growth as untreated, 0 = no growth, -100 = all killed)
Conditions in all cases: 10 µM
T-47D breast = test system: T-47D breast
BT-549 breast = test system: BT-549 breast
MDA-MB-435 melanoma = test system: MDA-MB-435 melanoma
SW-620 colon = test system: SW-620 colon
MCF7 breast = test system: MCF7 breast
HCT-116 colon = test system: HCT-116 colon
HCC-2998 colon = test system: HCC-2998 colon
KM12 colon = test system: KM12 colon

Measured: growth

Cc1nc2scc(-c3ccc(Cl)cc3)n2c(=O)c1CCN1CCOCC1
inactive: T-47D breast 76.6% | BT-549 breast 103% | MDA-MB-435 melanoma 95.8% | SW-620 colon 105% | MCF7 breast 90.2% | HCT-116 colon 105% | HCC-2998 colon 106% | KM12 colon 107%

CCCCCCCCCCCCCC[n+]1ccccc1
active: BT-549 breast -42.4% | MDA-MB-435 melanoma -87.6% | SW-620 colon 2.31% | MCF7 breast 2.73% | HCT-116 colon -44.3% | HCC-2998 colon -72.1% | KM12 colon -86.1%
inactive: T-47D breast 12.7%

CCOC(=O)C(=O)Cc1cccnn1
inactive: T-47D breast 122% | BT-549 breast 101% | MDA-MB-435 melanoma 111% | SW-620 colon 109% | MCF7 breast 95.3% | HCT-116 colon 102% | HCC-2998 colon 112% | KM12 colon 108%

CNC(=O)c1cc(Oc2ccc(NC(=O)Nc3ccc(Cl)c(OC4CCCCC4)c3)c(F)c2)ccn1
active: T-47D breast 5.13%
inactive: BT-549 breast 72.6% | MDA-MB-435 melanoma 45.3% | SW-620 colon 62.9% | MCF7 breast 27.8% | HCT-116 colon 11.9% | HCC-2998 colon 82.6% | KM12 colon 26.2%

CCCCC(=O)N(c1ccc(Nc2c3ccccc3nc3cc([N+](=O)[O-])ccc23)cc1)S(C)(=O)=O
inactive: T-47D breast 15.1% | BT-549 breast 86.3% | MDA-MB-435 melanoma 96.8% | SW-620 colon 71.5% | MCF7 breast 17.2% | HCT-116 colon 63.4% | HCC-2998 colon 86.1% | KM12 colon 38.4%

Nc1nsc(C(=O)c2ccc(O)cc2)n1
inactive: T-47D breast 94.2% | BT-549 breast 102% | MDA-MB-435 melanoma 104% | SW-620 colon 108% | MCF7 breast 99.3% | HCT-116 colon 94.8% | HCC-2998 colon 98.7% | KM12 colon 100%

Nc1ccn([C@@H]2O[C@H](COP(=O)(O)O[C@@H]3C[C@H](n4cc(F)c(=O)[nH]c4=O)O[C@@H]3COP(=O)(O)O[C@@H]3C[C@H](n4cc(F)c(=O)[nH]c4=O)O[C@@H]3COP(=O)(O)O[C@@H]3C[C@H](n4cc(F)c(=O)[nH]c4=O)O[C@@H]3COP(=O)(O)O[C@@H]3C[C@H](n4cc(F)c(=O)[nH]c4=O)O[C@@H]3COP(=O)(O)O[C@@H]3C[C@H](n4cc(F)c(=O)[nH]c4=O)O[C@@H]3COP(=O)(O)O[C@@H]3C[C@H](n4cc(F)c(=O)[nH]c4=O)O[C@@H]3COP(=O)(O)O[C@@H]3C[C@H](n4cc(F)c(=O)[nH]c4=O)O[C@@H]3COP(=O)(O)O[C@@H]3C[C@H](n4cc(F)c(=O)[nH]c4=O)O[C@@H]3COP(=O)(O)O[C@@H]3C[C@H](n4cc(F)c(=O)[nH]c4=O)O[C@@H]3COP(=O)(O)O[C@@H]3C[C@H](n4cc(F)c(=O)[nH]c4=O)O[C@@H]3COP(=O)(O)OCCOCCOCCOCCOCCOCCO)[C@H](O)C2O)c(=O)n1 (stereo partly drawn)
inactive: T-47D breast 80.5% | BT-549 breast 48.7% | MDA-MB-435 melanoma 61.4% | SW-620 colon 58.2% | MCF7 breast 19.4% | HCT-116 colon 20.4% | HCC-2998 colon 50.4% | KM12 colon 47%

O=C(/C=C/c1ccc(Cl)cc1)c1ccc(Br)cc1
inactive: T-47D breast 79.7% | BT-549 breast 102% | MDA-MB-435 melanoma 99.1% | SW-620 colon 102% | MCF7 breast 26.3% | HCT-116 colon 75.5% | HCC-2998 colon 95% | KM12 colon 93.8%

COc1ccc(/C=C(\c2cc(OC)c(OC)c(OC)c2)c2nnc(-c3cccs3)o2)cc1
inactive: T-47D breast 78.7% | BT-549 breast 84.4% | MDA-MB-435 melanoma 65.9% | SW-620 colon 89.1% | MCF7 breast 72.4% | HCT-116 colon 66.4% | HCC-2998 colon 89.2% | KM12 colon 90%

CCCCc1ccc(NC(=O)N(CCCl)N=O)cc1
inactive: T-47D breast 112% | BT-549 breast 85.4% | MDA-MB-435 melanoma 92% | SW-620 colon 93% | MCF7 breast 92.7% | HCT-116 colon 97.1% | HCC-2998 colon 117% | KM12 colon 94.3%

CCOC(=O)c1c(C(F)(F)F)n([O-])c2ccc(OC)cc2[n+]1=O
inactive: T-47D breast 12% | MDA-MB-435 melanoma 23.6% | SW-620 colon 30.2% | MCF7 breast 31.9% | HCT-116 colon 29.4% | HCC-2998 colon 43.8% | KM12 colon 43.7%
active: BT-549 breast -3.39%

O=C(Nc1cccc(-c2nc3ccccc3[nH]2)c1)c1cccc(NC(=O)c2ccco2)c1
inactive: T-47D breast 65.9% | BT-549 breast 96.3% | SW-620 colon 96.6% | MCF7 breast 61.8% | HCT-116 colon 58.4% | HCC-2998 colon 96.6% | KM12 colon 88.1%
active: MDA-MB-435 melanoma -1.71%

Fc1cc(-c2ncc(-c3cc(F)c(F)c(F)c3)c(NC3CCCCCC3)n2)cc(F)c1F
inactive: T-47D breast 102% | BT-549 breast 103% | MDA-MB-435 melanoma 96.8% | SW-620 colon 96.9% | MCF7 breast 90.8% | HCT-116 colon 101% | HCC-2998 colon 127% | KM12 colon 101%

O=C(O)c1ccc(CNc2ccc(C(=O)CCl)cc2)cc1
inactive: T-47D breast 58.1% | BT-549 breast 96.4% | MDA-MB-435 melanoma 87.7% | SW-620 colon 93.4% | MCF7 breast 32.4% | HCT-116 colon 80.8% | HCC-2998 colon 127% | KM12 colon 101%

Nc1nc2c(ncn2C2OC3COP(=O)(O)OC4C(COP(=O)(O)OC2C3O)OC(n2cnc3c(N)ncnc32)C4O)c(=O)[nH]1 (stereo not drawn)
inactive: T-47D breast 84.4% | BT-549 breast 90% | MDA-MB-435 melanoma 105% | SW-620 colon 107% | MCF7 breast 109% | HCT-116 colon 94% | HCC-2998 colon 99.3% | KM12 colon 104%

CC(=O)OCC(COC(C)=O)(COC(C)=O)COC(C)=O
active: T-47D breast -11.3%
inactive: BT-549 breast 112% | MDA-MB-435 melanoma 111% | SW-620 colon 108% | MCF7 breast 93.8% | HCT-116 colon 111% | HCC-2998 colon 101% | KM12 colon 102%
